Reference: PubChem BioAssay (NCATS)
Several values for one entry are separate records, joined by “and”; a condition that tells them apart may be missing. Equal values may be shown once. Records with an inconclusive call do not appear. Activity calls are given as the source filed them. Calls follow the shape of the dose curve; as a rule, active = well fitted curve in the direction sought with a large enough effect; inconclusive = small, poorly fitted or top-dose-only effect, or another doubt; inactive = no such curve, though single readings can be large; an effect the other way counts as inactive or inconclusive.

Tests used:
[1] = NS1 protein of Zika virus - qHTS assay to identify small molecule inhibitors in human HEK 293 cells (AID 1347053); also: nearly all actives have a fitted effect of over 55% in size; also: potency is read from the fitted curve at half-maximal effect
Outline: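 HEK 293; 20 h pre-culture, 37 C/5% CO2; cpd 1 h pre-infection; ZIKV MR766, MOI = 0.5, 24 h, 37 C; TR-FRET NS1 readout (two anti-NS1 Abs); norm. to no-virus vs infected.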

[2] = qHTS of pediatric cancer cell lines to identify multiple opportunities for drug repurposing: Primary screen for TC32 cells (AID 1347089); also: nearly all actives have a fitted effect of over 60% in size; also: potency is read from the fitted curve at half-maximal effect
Outline: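 A viability screen of TC32 cells was run over 48 h, with primary MIPE doses spanning 0.78 nM–46 µM and NPC doses 0.59 nM–46 µM. ATP luminescence (CellTiter-Glo) served as the read-out.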

[3] = qHTS of pediatric cancer cell lines to identify multiple opportunities for drug repurposing: Primary screen for DAOY cells (AID 1347090); also: nearly all actives have a fitted effect of over 55% in size; also: potency is read from the fitted curve at half-maximal effect
Outline: (§1)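 Cell viability, CellTiter-Glo luminescence; 500-1,000 cells/well, 8- or 11-point titration, 48 h compound exposure at 37 degrees C, 5% CO2. Controls: DMSO neutral, bortezomib 2.3 µM final as positive.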

[4] = qHTS of pediatric cancer cell lines to identify multiple opportunities for drug repurposing: Primary screen for SJ-GBM2 cells (AID 1347091); also: potency is read from the fitted curve at half-maximal effect
Outline: as §1

[5] = qHTS of pediatric cancer cell lines to identify multiple opportunities for drug repurposing: Primary screen for A673 cells (AID 1347092); also: nearly all actives have a fitted effect of over 45% in size; also: potency is read from the fitted curve at half-maximal effect
Outline: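 Titration-based qHTS on A673 cells: MIPE compounds spanned 11 points (0.78 nM to 46 µM final), NPC compounds 8 points (0.59 nM to 46 µM final). Viability after 48 h was measured by ATP luminescence.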

[6] = qHTS of pediatric cancer cell lines to identify multiple opportunities for drug repurposing: Primary screen for SK-N-MC cells (AID 1347093); also: potency is read from the fitted curve at half-maximal effect
Outline: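 Metabolically active cells were quantified by ATP-dependent luminescence (CellTiter-Glo, 15 min at room temperature) following 48 h treatment. Cells had been plated at 500-1,000 per well and settled for 5 h beforehand.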

[7] = qHTS of pediatric cancer cell lines to identify multiple opportunities for drug repurposing: Primary screen for BT-37 cells (AID 1347094); also: potency is read from the fitted curve at half-maximal effect
Outline: (§2)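 Following a 5-hour attachment period, cells at 500-1,000/well received compounds and were cultured for 48 hours. CellTiter-Glo was added and luminescence read to estimate viable, metabolically active cells.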

[8] = qHTS of pediatric cancer cell lines to identify multiple opportunities for drug repurposing: Primary screen for NB-EBc1 cells (AID 1347095); also: potency is read from the fitted curve at half-maximal effect
Outline: as §2

[9] = qHTS of pediatric cancer cell lines to identify multiple opportunities for drug repurposing: Primary screen for U-2 OS cells (AID 1347096); also: nearly all actives have a fitted effect of over 50% in size
Outline: (§3)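 Cells (500-1,000/well) rested 5 h, then received compounds for 48 h; metabolically active cells were measured by CellTiter-Glo luminescence. Final concentrations spanned up to 46 µM (MIPE, 11-point) or 0.59 nM-46 µM (NPC, 8-point) in primary screens, 11-point in follow-ups.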

[10] = qHTS of pediatric cancer cell lines to identify multiple opportunities for drug repurposing: Primary screen for LAN-5 cells (AID 1347100); also: potency is read from the fitted curve at half-maximal effect
Outline: as §3

[11] = qHTS of pediatric cancer cell lines to identify multiple opportunities for drug repurposing: Primary screen for Rh18 cells (AID 1347102); also: nearly all actives have a fitted effect of over 65% in size
Outline: as §3

[12] = qHTS of pediatric cancer cell lines to identify multiple opportunities for drug repurposing: Primary screen for BT-12 cells (AID 1347101); also: nearly all actives have a fitted effect of over 25% in size; also: potency is read from the fitted curve at half-maximal effect
Outline: as §3

[13] = qHTS of pediatric cancer cell lines to identify multiple opportunities for drug repurposing: Primary screen for SK-N-SH cells (AID 1347098); also: nearly all actives have a fitted effect of over 65% in size; also: potency is read from the fitted curve at half-maximal effect
Outline: as §3

[14] = qHTS of pediatric cancer cell lines to identify multiple opportunities for drug repurposing: Primary screen for NB1643 cells (AID 1347099); also: nearly all actives have a fitted effect of over 50% in size; also: potency is read from the fitted curve at half-maximal effect
Outline: as §2

[15] = qHTS of pediatric cancer cell lines to identify multiple opportunities for drug repurposing: Primary screen for Saos-2 cells (AID 1347097); also: nearly all actives have a fitted effect of over 40% in size; also: potency is read from the fitted curve at half-maximal effect
Outline: as §2

Measured: Potency

O=C(CCN1CCN(C(=O)OCc2cc(Cl)cc(Cl)c2)CC1)c1ccc2[nH]c(=O)oc2c1
not listed: [12] | [13] | [14] | [15]
inactive: all other assays above

O=c1ccn([C@@H]2O[C@H](CO)[C@H](O)[C@H]2O)c(=O)[nH]1
not listed: [8] | [13] | [14] | [15]
inactive: all other assays above

C[C@@H](O)[C@H]1C(=O)N2C(C(=O)O)=C(S[C@@H]3CN[C@H](C(=O)N(C)C)C3)[C@H](C)[C@H]12
not listed: [12] | [15]
inactive: all other assays above

N[C@@]1(C(=O)O)CS(=O)(=O)[C@H]2[C@H](C(=O)O)[C@H]21
active: [5] 1.87 µM | [6] 18.7 µM
not listed: [7] | [10] | [12] | [14]
inactive: all other assays above

CC[C@]1(O)C[C@@H]2CN(CCc3c([nH]c4ccccc34)[C@@](C(=O)OC)(c3cc4c(cc3OC)N(C)[C@H]3[C@@](O)(C(=O)OC)[C@H](OC(C)=O)[C@]5(CC)C=CCN6CC[C@]43[C@@H]65)C2)C1
inactive: [1]
active: [2] 118 nM and 592 nM | [3] 26.6 nM and 133 nM | [4] 0.075 µM | [5] 21.1 nM and 133 nM | [6] 33.5 nM and 106 nM | [7] 43.7 nM and 174 nM | [15] 42.2 nM and 168 nM | [14] 1.33 µM | [10] 0.133 µM

O=c1c(-c2ccc(O)cc2)coc2cc(O[C@@H]3O[C@H](CO)[C@H](O)[C@H](O)[C@H]3O)ccc12
not listed: [8]
inactive: all other assays above

CCC(CC)[C@H](NC(C)=O)[C@@H]1[C@H](O)[C@@H](C(=O)O)C[C@@H]1N=C(N)N
not listed: [15]
inactive: all other assays above

O=C(O)[C@H]1O[C@H](Oc2cc3oc(-c4ccccc4)cc(=O)c3c(O)c2O)[C@H](O)[C@@H](O)[C@H]1O
active: [14] 0.118 µM
not listed: [6] | [8] | [11] | [15]
inactive: all other assays above

CN(C)CCC=C1c2ccccc2COc2ccc(CC(=O)O)cc21
active: [5] 18.7 µM
not listed: [6] | [8] | [13] | [14]
inactive: all other assays above

CN(C)c1cc(NC(=O)CNC(C)(C)C)c(O)c2c1C[C@@H]1C[C@H]3[C@H](N(C)C)C(=O)C(C(N)=O)=C(O)[C@@]3(O)C(=O)C1=C2O
not listed: [5] | [7] | [10] | [15]
inactive: all other assays above

O=c1cc(-c2ccccc2)oc2cc(O)c(O)c(O)c12
active: [15] 18.7 µM
not listed: [7] | [9] | [10] | [11] | [12]
inactive: all other assays above

COc1cc2c(cc1OC)CN(CCc1ccc(NC(=O)c3cc(OC)c(OC)cc3NC(=O)c3cnc4ccccc4c3)cc1)CC2
inactive: [1] | [2] | [3] | [4] | [9] | [12] | [11]
active: [6] 10.5 µM | [13] 19.2 µM | [14] 14.8 µM

CC(C(=O)O)c1ccc(-c2ccccc2)c(F)c1 (centres undefined)
active: [5] 14.8 µM | [13] 24.1 µM | [14] 26.4 µM
not listed: [3] | [6] | [7] | [15]
inactive: all other assays above

C[C@]12CC[C@@H]3c4ccc(O)cc4CC[C@H]3[C@H]1C[C@@H](O)[C@H]2O
not listed: [5] | [6] | [8] | [12] | [13] | [14]
inactive: all other assays above

O=C(CCc1ccc(O)cc1)c1c(O)cc(O)cc1O[C@@H]1O[C@H](CO)[C@H](O)[C@H](O)[C@H]1O
active: [14] 26.4 µM
not listed: [3] | [6] | [12] | [15]
inactive: all other assays above

O=C(O)c1ccc(-c2cc3cccnc3c(-c3ccc4nonc4c3)n2)cc1
inactive: [2] | [3] | [9]
active: [1] 23.5 µM | [5] 18.7 µM | [6] 3.32 µM | [7] 24.3 µM | [10] 20.9 µM

O=c1[nH]cnc2c1ncn2[C@H]1CC[C@@H](CO)O1
active: [5] 29.6 µM | [6] 9.35 µM
not listed: [4] | [12] | [13] | [14] | [15]
inactive: all other assays above

O=c1c(O)c(-c2ccc(O)cc2)oc2cc(O)cc(O)c12
active: [4] 14.8 µM | [5] 14.8 µM | [6] 11.8 µM | [8] 9.35 µM | [14] 11.8 µM | [10] 6.62 µM
inactive: [1] | [2] | [9]

CC(=O)OC1C(C)OC(Oc2c(-c3ccc(O)cc3)oc3cc(O)cc(O)c3c2=O)C(O)C1OC(C)=O (centres undefined)
active: [5] 11.8 µM | [15] 18.7 µM
inactive: [1] | [2] | [3] | [9] | [13]

O=C(O)c1ccc(-c2c[nH]c3ncc(-c4ccccc4)cc23)cc1C1CCCC1
active: [6] 0.166 µM
not listed: [4] | [5] | [10] | [13] | [14]
inactive: all other assays above

CCC(=O)NC[C@H](Cc1ccc(OCCc2nc(-c3ccccc3)oc2C)cc1)NC(C)=CC(=O)c1ccc(C(F)(F)F)cc1
inactive: [2] | [11]
active: [1] 16.6 µM | [4] 3.32 µM | [5] 1.87 µM | [6] 2.35 µM | [8] 0.743 µM | [15] 16.6 µM | [14] 13.2 µM | [10] 3.32 µM

CC(C)=CC[C@@H](O)C1=CC(=O)c2c(O)ccc(O)c2C1=O
active: [4] 1.05 µM | [5] 0.935 µM | [6] 1.05 µM | [8] 0.743 µM | [15] 18.7 µM | [13] 6.81 µM | [14] 3.32 µM | [10] 14.8 µM | [12] 17.2 µM
inactive: [1] | [2] | [9]

CC1(C)O[C@H]2C[C@@H]3[C@H]4CCC5=CC(=O)C=C[C@]5(C)[C@@]4(F)[C@@H](O)C[C@]3(C)[C@]2(C(=O)CO)O1
active: [5] 3.72 µM | [6] 8.33 µM | [7] 13.7 µM | [8] 2.35 µM | [14] 14.8 µM | [10] 7.43 µM
not listed: [4] | [12]
inactive: all other assays above

O=C(O)c1ccccc1C(=O)Nc1ccc(-c2ccccc2)cc1
not listed: [3] | [8] | [13]
inactive: all other assays above

N[C@H](CSC(c1ccccc1)(c1ccccc1)c1ccccc1)C(=O)O
active: [4] 5.26 µM | [5] 9.35 µM | [6] 14.8 µM | [8] 11.8 µM | [15] 9.35 µM | [12] 27.3 µM
not listed: [3] | [7] | [10]
inactive: all other assays above

CC(C)(C)COc1ccc(-n2cc(C(=O)O)cn2)cc1C#N
not listed: [3] | [6] | [8] | [13] | [14]
inactive: all other assays above

O=C(Nc1c(Cl)cncc1Cl)c1ccc(OC(F)F)c(OCC2CC2)c1
not listed: [3] | [6] | [13] | [14] | [15]
inactive: all other assays above

CC(=O)Oc1cc2c(s1)CCN(C(C(=O)C1CC1)c1ccccc1F)C2 (centres undefined)
inactive: [1] | [2]
active: [3] 1.48 µM | [5] 1.48 µM | [6] 1.32 µM | [7] 1.09 µM | [8] 3.72 µM | [12] 3.06 µM
